AMA1-RON2 inh: qHTS for Inhibitors of AMA1-RON; Towards Development of Antimalarial Drug Lead: Primary Screen | AID 720542, 2013 | Plasmodium falciparum AMA1 (3D7) - RON2 peptide interaction | actives 0.2% (n = 360,000) | Potency, µM (titrated, usually from 58.2 µM), actives largely listed as inhibitors | AlphaScreen AMA1-biotinylated RON2 peptide binding; note: nearly all actives have a fitted effect of over 45% in size
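AMA1 (3D7) with his tag at 25 nM final met compounds first, then biotinylated RON2 peptide at 25 nM; detection used donor plus acceptor beads, 10 µg/mL apiece, read by AlphaScreen after 30 min at room temperature.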
Shiga inhibitor: A qHTS for Small Molecule Inhibitors of Shiga Toxin. Vero cells, Shiga toxin protein synthesis inhibition reporter. inhibition, % at 38.7 µM. actives 9.2% (n = 290,000); in the data active = inhibition mostly above about 28%, no sharp cut-off; inactive = mostly below about 43%
CHX counter: Cycloheximide Counterscreen for Small Molecule Inhibitors of Shiga Toxin. cell reporter, cycloheximide protein synthesis inhibition counterscreen. actives 12% (n = 300,000). AID 2314, 2010. max response, %; in the data active = max response mostly above about 13%, no sharp cut-off; inactive = mostly below about 14%; note: read at 38.3 µM for the half of the compounds with a filed dose
SARS PLP yeast: qHTS of Yeast-based Assay for SARS-CoV PLP | Potency, µM (top dose mostly 32.9 µM), hits mostly activators | AID 485353, 2010 | actives 0.19% (n = 330,000) | S. cerevisiae expressing SARS-CoV PLpro, growth rescue; calls by dose curve; note: nearly all actives have a fitted effect of over 55% in size
Pf growth 96h: Primary qHTS for delayed death inhibitors of the malarial parasite plastid, 96 hour incubation; actives 6.9% (n = 320,000); AID 504834, 2011; P. falciparum luciferase reporter growth, 96 h; Potency, µM (highest dose often 28.7 µM), actives largely listed as inhibitors
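Readout is luminescence from an integrated firefly luciferase in P. falciparum. Red cells, 2% hematocrit and 0.05% parasitemia final, were cultured with compound through two parasite generations (96 hours) at 37 C, 5% CO2.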
Pf growth 48h: Primary qHTS for delayed death inhibitors of the malarial parasite plastid, 48 hour incubation. Potency, µM (highest dose often 28.7 µM), usual class: inhibitors. actives 5.9% (n = 310,000). AID 504832, 2011. P. falciparum luciferase growth in erythrocytes, 48 h
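Growth was read as firefly luciferase luminescence after a 48 h, 37 C, 5% CO2 exposure of compounds to reporter-bearing P. falciparum cultures (0.1% parasitemia, 2% hematocrit final) in Albumax-supplemented RPMI 1640.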
A number is an active result; i = inactive; ? = inconclusive; nt = no result given; [ ] = remark or other dose. Shown are actives, neighbours in structure and some others; about 19% of the full set was active somewhere. Unless noted, calls come from the whole dose curve; as a rule, active = well fitted curve in the direction sought with a large enough effect; inconclusive = small, poorly fitted or top-dose-only effect, or another doubt; inactive = no such curve, though single readings can be large; an effect the other way counts as inactive or inconclusive.

SMILES	AMA1-RON2 inh	Shiga inhibitor	CHX counter	SARS PLP yeast	Pf growth 96h	Pf growth 48h
CC1CCCCN1C(=O)Cc1ccc(Cl)cc1 (stereo not drawn)	i	i	14	i	i	i
Cc1csc(NC(=O)c2ccc(S(C)(=O)=O)cc2)n1	i	72	40	i	i	i
O=C(CNC(=S)NC(=O)c1cccs1)c1ccccc1	i	90	66	i	i	i
Cc1ccsc1/C=N/NC(=O)C(N)=O	i	i	35.2	i	i	i
C=CCNC(=O)c1ccc(N(Cc2ccccc2)S(C)(=O)=O)cc1	i	i	i	i	i	i
O=S(=O)(Nc1ncccn1)c1ccc(NC(=S)N2CCN(Cc3ccc(F)cc3Cl)CC2)cc1	i	i	i	i	?	i
O=C(COC(=O)c1ccc(CSc2ccc(Cl)cc2)cc1)Nc1ccccc1	i	i	i	i	i	i
C/C(Cl)=C\Cn1c(N2CCCC2)nc2c1c(=O)n(C)c(=O)n2C	i	i	i	i	?	?
NC(=O)c1sc(-c2ccsc2)cc1NS(=O)(=O)c1ccc(C(F)(F)F)cc1	i	i	i	i	i	i
CC(C)CNC(=O)COCc1cc(-c2ccc3c(c2)OCO3)on1	i	100	38	i	i	i
Cc1ccc(S(=O)(=O)N2CCC(C(=O)NC3CC(C)(C)NC(C)(C)C3)CC2)cc1	i	i	i	i	i	i
COc1cc(C(=S)N2CCOCC2)cc(OC)c1OS(=O)(=O)c1ccc(Cl)cc1	i	nt	i	i	10µM	?
O=S(=O)(c1ccc(F)cc1)n1ccc(-c2cccc(OCc3ccc(Cl)cc3Cl)c2)n1	i	i	i	i	0.15µM	?
N#CC1(c2ccccc2)CCN(S(=O)(=O)c2ccc(OC(F)(F)F)cc2)CC1	i	i	i	i	?	i
COc1cc(C(=O)NCCC(=O)NC2CCCCC2)cc(OC)c1OC	i	i	i	i	9.28µM	i
Cc1ccc(-c2cn(-c3ccc(SC(F)F)cc3)c3[n+]2CCC3)cc1	i	i	i	i	?	0.37µM
Fc1ccccc1OCC1CCCN(Cc2nc(CC3CC3)no2)C1 (stereo not drawn)	i	i	i	i	?	i
CCOC(=O)c1csc(NC(=O)c2ccccc2)n1	i	129	49	i	i	nt
C(#CCN1CCOCC1)COCc1ccccc1	i	i	i	i	10µM	i
CCc1nc2ccc(C(=O)NCCC(C)C)cn2c1N(CCN(C)C)CC1CC1	i	nt	nt	nt	nt	nt
CCOC(=O)c1csc(NC(=O)c2ccc3c(c2)OCCO3)n1	i	127	51	i	i	i
CC1(C)Cc2nc3oc4c(N5CCOCC5)ncnc4c3cc2CO1	i	i	i	i	i	i
CCOc1ccc(NC(=O)c2ccco2)cc1	i	47	30	i	nt	i
CCOC(=O)c1nc(Nc2ccc(Nc3ccccc3)cc2)c2ccccc2n1	?	i	i	i	?	?
Cn1c(NCc2ccco2)nc2c1c(=O)n(Cc1ccc(Cl)cc1Cl)c(=O)n2C	i	i	i	i	nt	i
SMILES	AMA1-RON2 inh	Shiga inhibitor	CHX counter	SARS PLP yeast	Pf growth 96h	Pf growth 48h
O=C(Nc1ccc(Br)cc1)C1Cc2ccccc2O/C1=N\O (stereo not drawn)	i	111.4	55.1	i	?	i
COc1ccc([C@@]2(C(C)C)ON(c3ccccc3C(F)(F)F)C2=O)cc1	i	nt	nt	i	0.29µM	0.33µM
O=C(NCCO)C(=O)NCC1OCCCN1S(=O)(=O)c1cc(F)ccc1F (stereo not drawn)	i	i	i	i	i	i
CC(O)CSc1nc2c(c(=O)[nH]c(=O)n2C)n1Cc1ccccc1Cl (stereo not drawn)	i	i	i	i	i	i
CCN1CCN(c2ccc(NC(=O)c3ccco3)cc2Cl)CC1	i	59	27	i	i	i
Nc1c(C(=O)NCc2ccco2)c2nc3ccccc3nc2n1CCc1ccc(F)cc1	i	i	i	i	?	nt
Cc1ccc(-c2cn(-c3ccccc3F)c(=S)[nH]2)cc1	i	68	42	i	i	?
Clc1ccc(COc2cccc(CNCc3ccncc3)c2)cc1	i	i	i	i	?	i
O=C(N/N=C/c1ccc(O)cc1)c1cc(C23CC4CC(CC(C4)C2)C3)[nH]n1	i	i	i	i	i	i
Cc1ccc(-c2cc(C(=O)N/N=C/c3c(C)nn(-c4ccccc4)c3C)[nH]n2)cc1	nt	i	i	i	6.57µM	11.7µM
COc1ccc(C2=Nc3ccccc3N(C(=O)c3ccc(C(F)(F)F)cc3)C2C(=O)NCc2ccccc2)cc1 (stereo not drawn)	i	nt	nt	nt	nt	nt
Cc1cccc(N(C)C(=S)Oc2ccc3ccccc3c2)c1	i	49.4	27.8	i	i	i
C=CCNc1ncnc2c1ncn2[C@H]1CN(Cc2ccc(F)cc2)C[C@@H](CO)O1	i	nt	nt	nt	nt	nt
CCOc1cc2c(cc1OCC)C(C(=O)O)C(c1cc(OC)c(OC)c(OC)c1)N(C)C2=O (stereo not drawn)	i	i	i	i	?	?
Cc1c(Cl)cccc1N(CC(=O)NC1CCCCC1)S(C)(=O)=O	i	i	i	i	nt	i
Cc1occc1C(=O)NNC(=O)Nc1ccc(F)cc1F	i	i	i	i	?	i
Cc1ccc(OCC(=O)Nc2ccc(-c3nc4ccc(C)cc4o3)cc2)cc1	nt	80	34	nt	nt	nt
COC(CNC(=O)c1ccc2c(c1)ncn2-c1ccc(F)c(F)c1)OC	i	i	i	i	i	i
COc1ccccc1C1CCCN1Cc1nc(-c2ccc(C)s2)oc1C (stereo not drawn)	i	i	i	i	i	4.7µM
O=C(N/N=C/c1ccccc1F)c1csc2c1CCCC2	i	79	42	i	i	i
COCCCNC(=O)CN1C(=O)CSc2ncccc21	i	i	i	i	2.6µM	i
O=C(Nc1ccc(Oc2ccc3ccccc3c2)cc1)c1ccco1	i	i	i	i	nt	2.1µM
O=C(Nc1ccc(C(=O)N2CCOCC2)cc1)c1cccc(Br)c1	?	i	29.7	i	?	i
O=c1[nH]ncc2c3ccccc3n(Cc3ccc(F)cc3)c12	i	i	i	i	i	3.3µM

Screens from PubChem BioAssay.
